Data reported in PubChem BioAssay (EPA / NIEHS).
Active and inactive are the calls of the source. How the source made its calls: active means hit-call score of the fitted dose curve at least 0.9, where 1 is the maximum; inactive means score below 0.9.

Assay: CCTE_Padilla_ZF_Score.General: CCTE's 144 Hour Post-fertilization zebrafish Assay Score for General Malformation, Padilla Lab (AID 2284411)
Procedure: CCTE_Padilla_ZF_Phenotype_Score is a whole embryo, multiplexed assay using zebrafish ova exposed for 144 hours post fertilization on a 96-well plate.CCTE_Padilla_ZF_Score.General is one of one assay component(s) measured or calculated from the CCTE_Padilla_ZF_Phenotype_Score assay. It is designed to make measurements of zebrafish development as detected with brightfield microscopy of developing zebrafish embryos.Data from the assay component CCTE_Padilla_ZF_Score.General was analyzed into 1 assay endpoints. This assay endpoint, CCTE_Padilla_ZF_Score.General, was analyzed in the positive analysis fitting direction relative to DMSO as the negative control and baseline of activity. Using a type of viability reporter, gain-of-signal activity can be used to understand changes in developmentals as they relate to the whole embryo. To generalize the intended target to other relatable targets, this assay endpoint is annotated to the zebrafish development intended target family, where the subfamily is embryonic morphogenesis.
Zebrafish husbandry: Wild type adult zebrafish (Danio rerio; undefined outbred stock obtained from Aquatic Research Organisms, Hampton, NH, 03842) were housed in an AAALAC-approved animal facility at 28C with a 14:10 h light: dark cycle (lights on at 08:30 h). Adult fish (2-3 females per male; density = 15-20 adults per tank) were kept in one of several 9-liter (L) flow-through colony tanks (Aquaneering Inc., San Diego, CA). All adults in a colony tank were placed in a 2 L (static) breeding tank (Aquatic Habitats, Apopka, FL) one hour prior to light onset. Typically, adults from two to three colony tanks were mated on the same day. Two hours after light onset the adults were returned to the colony tank. All embryos were gathered from each breeder tank, pooled, and placed in a 28C water bath for 2 h, followed by two washes with 0.06% bleach (v/v) in 10% Hanks' Balanced Salt Solution (13.7 mM NaCl 0.54 mM KCl, 25 uM Na2HPO4, 130 uM CaCl2 100 um MgSO4 and 420 um NaHCO3,), hereafter referred to as Hanks' solution, for 5 min in order to remove any residual bacteria or fungi. Immediately following washing, the embryos were examined, and healthy embryos were separated from dead or unfertilized eggs and moved into fresh Hanks'. Chemical exposures: Zebrafish embryos were exposed in 96-well plates. Between 6- and 8-hours post fertilization (hpf), healthy embryos (with chorions) were transferred, one embryo per well, into 96 well (0.5 mL) microtiter plates (Cell Culture-Treated, Flat-Bottom Microplate 96 well [Corning Costar, Kennebunk, ME; Cat 09-761-145]) filled with 200 uL of Hanks' solution. A random number generator was used to assign the order in which the rows of embryos were plated in 96 well plates each week. After plating, the embryos were dosed with 0.8 uL of the chemical dosing solution then immediately sealed with AlumaSeal II (Excel Scientific Inc, Victorville, CA) to prevent volatilization of the chemicals, and then placed in a leakproof secondary container. These containers were placed in an incubator maintained on a 14:10 h light: dark cycle at 26C for rearing. On 5 dpf, live larvae were gently moved out of the plate with test chemicals and into a new 96 well mesh plate (Millipore Corp., Bedford, MA) with just the Hanks' solution. Once within the mesh well plate, the animals were rinsed with 400 uL of fresh Hanks' three times, and then the plates were covered with a non-adhesive material (Microseal A, BioRad, Hercules, CA), plate lid added, and then plate sides wrapped in Parafilm (PM992, Bermis Company, Neenah, WI), and returned to the incubator. […]

| SMILES | outcome | AC50 |
| --- | --- | --- |
| CCCCCC(C=O)=Cc1ccccc1 | inactive | – |
| C=Cc1ccncc1 | – | 22.6 µM (active) |
| C[C@@H]1CCN(C(=O)[C@H](CCCN=C(N)N)NS(=O)(=O)c2cccc3c2NC[C@H](C)C3)[C@@H](C(=O)O)C1 | inactive | – |
| c1ccc(CCc2ccccc2)cc1 | inactive | – |
| C=C(C)C(=O)OCCOCCOCCOC(=O)C(=C)C | inactive | – |
| FC(F)(F)COCC(F)(F)F | inactive | – |
| CN(c1nccc(=O)[nH]1)C1CCN(c2nc3ccccc3n2Cc2ccc(F)cc2)CC1 | inactive | – |
| c1ccc(Oc2ccccc2)cc1 | inactive | – |
| CC1(C)C2=CCCC(C)(C)[C@]23CC[C@H]1C3 | inactive | – |
| C=C(C)C(=O)OCCOCCOCCOCCOC(=O)C(=C)C | inactive | – |
| CCN(CC)C(=O)N(CC)CC | inactive | – |
| COc1ccc(CCN2CCC(Nc3nc4ccccc4n3Cc3ccc(F)cc3)CC2)cc1 | – | 0.439 µM (active) |
